# Source: PubChem BioAssay AID1159580 (chemical genetic matrix, 2015)
# Out of some 5,500 compounds screened, about 2,000 (36%) were called active. Not shown: some 18% with an inconclusive outcome. Some of the results follow. Unmarked numbers belong to inactive results. Rule as the data show it: active = normalized growth mostly below about 0.91 (no sharp cut-off); inconclusive = no clear call, values can overlap the other calls; inactive = mostly above about 0.92.
# Experiment: chemical genetic growth profiling, strain panel (AID 1159580);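 also: tested at 20 µM; growth read once vehicle control cultures reached saturation at 30 °C; 1 = growth at the plate median or of vehicle wells; lower values mean less growth of the strain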
# Details: growth OD
compound,measurement,setting,value
Oc1c(I)cc(I)c2cccnc12,normalized growth,"S. cerevisiae deletion strains, locus YJL187C, strain SWE1, stronger effect = lower value",0.0737 (active)
same,normalized growth,"S. cerevisiae deletion strains, locus YJR043C, strain POL32, stronger effect = lower value",0.08 (active)
same,normalized growth,"S. cerevisiae deletion strains, locus YJR066W, strain TOR1, stronger effect = lower value",0.106 (active)
same,normalized growth,"S. cerevisiae deletion strains, locus YKL009W, strain mrt4, stronger effect = lower value",0.274 (active)
same,normalized growth,"S. cerevisiae deletion strains, locus YKL068W, stronger effect = lower value",0.479 (active)
same,normalized growth,"S. cerevisiae deletion strains, locus YKL085W, strain MDH1 (second series), stronger effect = lower value",0.253 (active)
same,normalized growth,"S. cerevisiae deletion strains, locus YKL085W, strain MDH1, stronger effect = lower value",0.253 (active)
same,normalized growth,"S. cerevisiae deletion strains, locus YKL160W, strain elf1, stronger effect = lower value",0.0775 (active)
same,normalized growth,"S. cerevisiae deletion strains, locus YKL190W, strain CNB1, stronger effect = lower value",0.0667 (active)
same,normalized growth,"S. cerevisiae deletion strains, locus YKR001C, strain vps1, stronger effect = lower value",0.1 (active)
same,normalized growth,"S. cerevisiae deletion strains, locus YKR026C, strain gcn3, stronger effect = lower value",0.0967 (active)
same,normalized growth,"S. cerevisiae deletion strains, locus YKR091W, strain srl3, stronger effect = lower value",0.129 (active)
same,normalized growth,"S. cerevisiae deletion strains, locus YLL001W, strain dnm1, stronger effect = lower value",0.085 (active)
same,normalized growth,"S. cerevisiae deletion strains, locus YLL026W, stronger effect = lower value",0.652 (active)
same,normalized growth,"S. cerevisiae deletion strains, locus YLL041C, strain sdh2, stronger effect = lower value",0.083 (active)
same,normalized growth,"S. cerevisiae deletion strains, locus YLR027C, strain aat2, stronger effect = lower value",0.0875 (active)
same,normalized growth,"S. cerevisiae deletion strains, locus YLR039C, strain RIC1, stronger effect = lower value",0.156 (active)
same,normalized growth,"S. cerevisiae deletion strains, locus YLR058C, strain SHM2, stronger effect = lower value",0.0693 (active)
same,normalized growth,"S. cerevisiae deletion strains, locus YLR102C, strain apc9, stronger effect = lower value",0.0939 (active)
same,normalized growth,"S. cerevisiae deletion strains, locus YLR113W, strain HOG1, stronger effect = lower value",0.128 (active)
same,normalized growth,"S. cerevisiae deletion strains, locus YLR221C, strain rsa3, stronger effect = lower value",0.118 (active)
same,normalized growth,"S. cerevisiae deletion strains, locus YLR258W, strain gsy2, stronger effect = lower value",0.0729 (active)
same,normalized growth,"S. cerevisiae deletion strains, locus YLR262C, strain YPT6 (second series), stronger effect = lower value",0.109 (active)
same,normalized growth,"S. cerevisiae deletion strains, locus YLR262C, strain YPT6, stronger effect = lower value",0.184 (active)
same,normalized growth,"S. cerevisiae deletion strains, locus YLR268W, strain sec22, stronger effect = lower value",0.104 (active)
same,normalized growth,"S. cerevisiae deletion strains, locus YLR320W, strain mms22, stronger effect = lower value",0.111 (active)
same,normalized growth,"S. cerevisiae deletion strains, locus YLR330W, strain CHS5, stronger effect = lower value",0.0767 (active)
same,normalized growth,"S. cerevisiae deletion strains, locus YLR342W, strain FKS1 (second series), stronger effect = lower value",0.0828 (active)
same,normalized growth,"S. cerevisiae deletion strains, locus YLR342W, strain FKS1, stronger effect = lower value",0.0814 (active)
same,normalized growth,"S. cerevisiae deletion strains, locus YLR357W, strain rsc2, stronger effect = lower value",0.178 (active)
same,normalized growth,"S. cerevisiae deletion strains, locus YLR370C, strain arc18, stronger effect = lower value",0.0851 (active)
same,normalized growth,"S. cerevisiae deletion strains, locus YLR371W, strain rom2, stronger effect = lower value",0.137 (active)
same,normalized growth,"S. cerevisiae deletion strains, locus YLR384C, strain iki3, stronger effect = lower value",0.0849 (active)
same,normalized growth,"S. cerevisiae deletion strains, locus YLR418C, strain cdc73, stronger effect = lower value",0.16 (active)
same,normalized growth,"S. cerevisiae deletion strains, locus YML016C, strain PPZ1, stronger effect = lower value",0.0635 (active)
same,normalized growth,"S. cerevisiae deletion strains, locus YML032C, strain rad52, stronger effect = lower value",0.115 (active)
same,normalized growth,"S. cerevisiae deletion strains, locus YML120C, strain ndi1, stronger effect = lower value",0.0935 (active)
same,normalized growth,"S. cerevisiae deletion strains, locus YML124C, strain tub3, stronger effect = lower value",0.0977 (active)
same,normalized growth,"S. cerevisiae deletion strains, locus YMR058W, strain fet3, stronger effect = lower value",0.0746 (active)
same,normalized growth,"S. cerevisiae deletion strains, locus YMR078C, strain ctf18, stronger effect = lower value",0.11 (active)
same,normalized growth,"S. cerevisiae deletion strains, locus YMR125W, strain sto1, stronger effect = lower value",0.112 (active)
same,normalized growth,"S. cerevisiae deletion strains, locus YMR129W, stronger effect = lower value",0.256 (active)
same,normalized growth,"S. cerevisiae deletion strains, locus YMR205C, strain PFK2, stronger effect = lower value",0.108 (active)
same,normalized growth,"S. cerevisiae deletion strains, locus YMR223W, strain ubp8, stronger effect = lower value",0.108 (active)
same,normalized growth,"S. cerevisiae deletion strains, locus YMR231W, strain pep5, stronger effect = lower value",0.105 (active)
same,normalized growth,"S. cerevisiae deletion strains, locus YMR307W, strain GAS1, stronger effect = lower value",0.145 (active)
same,normalized growth,"S. cerevisiae deletion strains, locus YNL067W, strain RPL9B, stronger effect = lower value",0.0655 (active)
same,normalized growth,"S. cerevisiae deletion strains, locus YNL071W, strain lat1, stronger effect = lower value",0.236 (active)
same,normalized growth,"S. cerevisiae deletion strains, locus YNL183C, strain NPR1, stronger effect = lower value",0.103 (active)
same,normalized growth,"S. cerevisiae deletion strains, locus YNL209W, strain ssb2, stronger effect = lower value",0.0737 (active)
same,normalized growth,"S. cerevisiae deletion strains, locus YNL233W, strain BNI4, stronger effect = lower value",0.073 (active)
same,normalized growth,"S. cerevisiae deletion strains, locus YNL248C, strain rpa49, stronger effect = lower value",0.11 (active)
same,normalized growth,"S. cerevisiae deletion strains, locus YNL250W, strain rad50, stronger effect = lower value",0.0949 (active)
same,normalized growth,"S. cerevisiae deletion strains, locus YNL271C, strain bni1, stronger effect = lower value",0.177 (active)
same,normalized growth,"S. cerevisiae deletion strains, locus YNL298W, strain CLA4, stronger effect = lower value",0.271 (active)
same,normalized growth,"S. cerevisiae deletion strains, locus YNL307C, strain MCK1, stronger effect = lower value",0.115 (active)
same,normalized growth,"S. cerevisiae deletion strains, locus YNL322C, strain KRE1 (second series), stronger effect = lower value",0.128 (active)
same,normalized growth,"S. cerevisiae deletion strains, locus YNL322C, strain KRE1, stronger effect = lower value",0.0647 (active)
same,normalized growth,"S. cerevisiae deletion strains, locus YNR049C, strain mso1, stronger effect = lower value",0.0812 (active)
same,normalized growth,"S. cerevisiae deletion strains, locus YNR052C, strain pop2, stronger effect = lower value",0.0966 (active)
same,normalized growth,"S. cerevisiae deletion strains, locus YOL012C, strain htz1",0.333
same,normalized growth,"S. cerevisiae deletion strains, locus YOL147C, strain pex11, stronger effect = lower value",0.0953 (active)
same,normalized growth,"S. cerevisiae deletion strains, locus YOR001W, strain rrp6, stronger effect = lower value",0.21 (active)
same,normalized growth,"S. cerevisiae deletion strains, locus YOR061W, strain CKA2, stronger effect = lower value",0.0666 (active)
same,normalized growth,"S. cerevisiae deletion strains, locus YOR069W, strain VPS5, stronger effect = lower value",0.0731 (active)
same,normalized growth,"S. cerevisiae deletion strains, locus YOR070C, strain gyp1, stronger effect = lower value",0.575 (active)
same,normalized growth,"S. cerevisiae deletion strains, locus YOR080W, strain dia2, stronger effect = lower value",0.09 (active)
same,normalized growth,"S. cerevisiae deletion strains, locus YOR083W, strain WHI5, stronger effect = lower value",0.112 (active)
same,normalized growth,"S. cerevisiae deletion strains, locus YOR106W, strain vam3, stronger effect = lower value",0.0906 (active)
same,normalized growth,"S. cerevisiae deletion strains, locus YOR136W, strain idh2, stronger effect = lower value",0.156 (active)
same,normalized growth,"S. cerevisiae deletion strains, locus YOR144C, strain elg1, stronger effect = lower value",0.0898 (active)
same,normalized growth,"S. cerevisiae deletion strains, locus YOR184W, strain ser1, stronger effect = lower value",0.133 (active)
same,normalized growth,"S. cerevisiae deletion strains, locus YOR231W, strain MKK1, stronger effect = lower value",0.14 (active)
same,normalized growth,"S. cerevisiae deletion strains, locus YOR265W, strain rbl2, stronger effect = lower value",0.0593 (active)
same,normalized growth,"S. cerevisiae deletion strains, locus YOR270C, strain vph1, stronger effect = lower value",0.129 (active)
same,normalized growth,"S. cerevisiae deletion strains, locus YOR290C, strain snf2, stronger effect = lower value",0.0939 (active)
same,normalized growth,"S. cerevisiae deletion strains, locus YOR316C, strain cot1, stronger effect = lower value",0.0886 (active)
same,normalized growth,"S. cerevisiae deletion strains, locus YPL051W, strain arl3, stronger effect = lower value",0.0895 (active)
same,normalized growth,"S. cerevisiae deletion strains, locus YPL078C, strain atp4, stronger effect = lower value",0.0936 (active)
same,normalized growth,"S. cerevisiae deletion strains, locus YPL106C, strain sse1, stronger effect = lower value",0.16 (active)
same,normalized growth,"S. cerevisiae deletion strains, locus YPL240C, strain hsp82, stronger effect = lower value",0.0764 (active)
same,normalized growth,"S. cerevisiae deletion strains, locus YPL256C, strain CLN2, stronger effect = lower value",0.15 (active)
same,normalized growth,"S. cerevisiae deletion strains, locus YPR119W, strain clb2, stronger effect = lower value",0.0998 (active)
same,normalized growth,"S. cerevisiae deletion strains, locus YPR141C, strain kar3, stronger effect = lower value",0.235 (active)
same,normalized growth,"S. cerevisiae deletion strains, locus YPR163C, strain tif3, stronger effect = lower value",0.107 (active)
same,normalized growth,"S. cerevisiae deletion strains, locus YPR167C, strain met16, stronger effect = lower value",0.103 (active)
same,normalized growth,"S. cerevisiae deletion strains, strain wtn01, stronger effect = lower value",0.116 (active)
same,normalized growth,"S. cerevisiae strains, strain wild type, stronger effect = lower value",0.0715 (active)
